Results reported in PubChem BioAssay (NCATS).
Results filed as inconclusive are left out. Calls of active or inactive are those of the source. Calls follow the shape of the dose curve; as a rule, active = well fitted cell-killing curve with a large enough effect; inconclusive = small, poorly fitted or top-dose-only effect, or effect the other way; inactive = flat fitted curve, though single readings scatter.

System: CAOV3
Assay: Primary qHTS to identify gynecologic anti-cancer compounds using libraries of approved drugs and bioactive compounds (AID 1345084); also: nearly all actives have a fitted effect of over 55% in size
Conditions: Gynecologic cancer cell panel viability, ATPlite luminescence, 48 h; series mostly up to 57.5 µM; activity change, negative = cytotoxicity: at the top concentration
Description: National Center for Advancing Translational Sciences [NCATS] Assay Overview: Chemotherapeutic drug responses vary from cancer to cancer and from patient to patient. These variations could be caused by a number of factors including patient genomic background, tumor mutations, tumor heterogeneity, and aspects of drug treatment. Chemotherapeutic drug resistance is also a common issue and can lead to ineffective treatment and patient death. Here we have profiled the cell killing effects of thousands of compounds to characterize the responses in three gynecological cancers, identify cancer-selective compounds, and understand the diversity of responses to these compounds from pan-cancer suppressors to single cell line selective compounds. In this assay, we screened a 7,914 compound drug library that included approved drug and bioactive compounds in six ovarian, three cervical, and […] placental cancer cell lines using the ATPlite assay for cell viability. […] The cervical cancer cell lines included HeLa, Ca Ski, and C-33 A. The placental cancer cell lines included JEG-3. HEK 293T cells were used as the control cell line to determine the selectivity index. ATPlite is a luminescence based assay reliant on the conversion of a luciferase substrate to light in the presence of ATP. As a cytotoxic compound will suppress growth and decrease the number of cells, the concentration of ATP will decrease, and less light signal will be detected in the well.
Assay Protocol Summary: 1,000 cells in 4 uL of media were dispensed into white, solid bottom 1536-well plates using a Multidrop Combi (Thermo Scientific). The Assay plates were incubated for 16 hours at 37 C with 5% CO2 in assay plates, followed by the addition of 23 nL of DMSO or drug dissolved in DMSO. Each compound was assayed in five concentrations (0.092, 0.46, 2.3, 11.5, and 57.5 uM), using the automated Wako 1536 Pin Tool workstation and incubated at 37 C with 5% CO2 48 hours. 4 uL of ATPlite, the ATP monitoring reagent, was then added to the each well of the assay plates using the Multidrop Combi reagent dispenser followed by incubation for 15 minutes at room temperature. The resulting luminescence was measured using the ViewLux plate reader.
% is scaled to controls: 0 for no effect and ±100 for the full control effect.

Row | Compound | activity change, negative = cytotoxicity | Potency
1 | C[C@H]1c2cccc(O)c2C(O)=C2C(=O)[C@]3(O)C(O)=C(C(N)=O)C(=O)[C@@H](N(C)C)[C@@H]3[C@@H](O)[C@@H]21 | 1.48% (inactive) | 
2 | Cc1cn([C@H]2C[C@H](N=[N+]=[N-])[C@@H](CO)O2)c(=O)[nH]c1=O | -15.2% (inactive) | 
3 | Clc1ccc2c(c1)C(N1CCNCC1)=Nc1ccccc1O2 |  | inactive
4 | CC(C)NCC(O)COc1ccc(CCOCC2CC2)cc1 (stereo not given) | 0.982% (inactive) | 
5 | O=c1[nH]cc(F)c(=O)[nH]1 | -9.94% (inactive) | 
6 | Nc1ccn([C@H]2CC[C@@H](CO)O2)c(=O)n1 | 6.17% (inactive) | 
7 | CN(Cc1cnc2nc(N)nc(N)c2n1)c1ccc(C(=O)N[C@@H](CCC(=O)O)C(=O)O)cc1 | 3.6% (inactive) | 
8 | CCN1CCCC1CNC(=O)c1cc(S(=O)(=O)CC)c(N)cc1OC (stereo not given) | 21.8% (inactive) | 
9 | CN(C)CCC=C1c2ccccc2C=Cc2ccccc21 | -7% (inactive) | 
10 | CN(C)C(=N)N=C(N)N | -0.623% (inactive) | 
11 | NCCc1cnc[nH]1 | -1.51% (inactive) | 
12 | C[C@@H]1CC(=O)NN=C1c1ccc(NN=C(C#N)C#N)cc1 |  | inactive
13 | Nc1nc2c(ncn2COC(CO)CO)c(=O)[nH]1 | 10.7% (inactive) | 
14 | CS(=O)(=O)Nc1ccc([N+](=O)[O-])cc1Oc1ccccc1 | 30.3% (inactive) | 
15 | OCCN1CCN(CCCN2c3ccccc3Sc3ccc(C(F)(F)F)cc32)CC1 | -2.06% (inactive) | 
16 | N[C@@H](Cc1c[nH]c2ccc(O)cc12)C(=O)O | 10.8% (inactive) | 
17 | Cc1cnc(C(=O)NCCc2ccc(S(=O)(=O)NC(=O)NC3CCCCC3)cc2)cn1 | 3.87% (inactive) | 
18 | Clc1ccc(C(c2ccccc2Cl)C(Cl)Cl)cc1 (stereo not given) | -27.6% (inactive) | 
19 | CC(COc1ccccc1)N(CCCl)Cc1ccccc1 (stereo not given) | 11.4% (inactive) | 
20 | COc1nc(C)nc(Cl)c1NC1=NCCN1 | 17.1% (inactive) | 

Row | Compound | activity change, negative = cytotoxicity | Potency
21 | COc1ccc(C2CNC(=O)C2)cc1OC1CCCC1 (stereo not given) | 0% (inactive) | 
22 | Clc1ccc2nsnc2c1NC1=NCCN1 | 6.17% (inactive) | 
23 | C[C@](N)(Cc1ccc(O)c(O)c1)C(=O)O | -2.69% (inactive) | 
24 | NC12CC3CC(CC(C3)C1)C2 | -1.43% (inactive) | 
25 | O=c1c(-c2ccc(O)cc2)coc2cc(O)cc(O)c12 | -20.5% (inactive) | 
26 | CC(C(=O)O)c1cccc(C(=O)c2ccccc2)c1 (stereo not given) | -0.191% (inactive) | 
27 | Cc1cn([C@H]2C=C[C@@H](CO)O2)c(=O)[nH]c1=O | 10.9% (inactive) | 
28 | CN(C)c1nc(N(C)C)nc(N(C)C)n1 | 0% (inactive) | 
29 | CN(C)CCOC(c1ccccc1)c1ccccc1 | 16.8% (inactive) | 
30 | O=C1N(c2ccccc2)c2ccccc2C1(Cc1ccncc1)Cc1ccncc1 | -5.4% (inactive) | 
31 | Cc1ccccc1N1C(=O)c2cc(S(N)(=O)=O)c(Cl)cc2NC1C (stereo not given) | 13.6% (inactive) | 
32 | COc1ccc(CCN(C)CCCC(C#N)(c2ccc(OC)c(OC)c2)C(C)C)cc1OC (stereo not given) | 8.61% (inactive) | 
33 | CC(C)(C)C(=O)Oc1ccc(S(=O)(=O)Nc2ccccc2C(=O)NCC(=O)O)cc1 | 5.81% (inactive) | 
34 | COc1ccc2[nH]cc(CCNC(C)=O)c2c1 | 10.3% (inactive) | 
35 | CCc1cccc2c3c([nH]c12)C(CC)(CC(=O)O)OCC3 (stereo not given) | -3.68% (inactive) | 
36 | NCCCCCC(=O)O | -8.5% (inactive) | 
37 | Nc1nnc(-c2cccc(Cl)c2Cl)c(N)n1 | 9.52% (inactive) | 
38 | Cn1cnc2c1c(=O)[nH]c(=O)n2C | 0.313% (inactive) | 
39 | CN1CCC(=C2c3ccccc3C=Cc3ccccc32)CC1 | -6.89% (inactive) | 
40 | CC(C)(Oc1ccc(C2CC2(Cl)Cl)cc1)C(=O)O (stereo not given) | 1.49% (inactive) | 
